About 14,000 (4.5%) of roughly 310,000 compounds showed an effect of 50% or more. Effects have a minus sign here. The entries come from a sample that favours strong results as a whole.
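Also: peak tail current of the secondary pulse compared with the same well before compound.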

The target of this experiment is human ether-à-go-go-related gene (hERG) potassium channel (human, UniProt Q12809). Briefly: primary screen, population patch clamp on CHO cells stably expressing hERG; higher = less effect of the substance.
Sequence of human ether-à-go-go-related gene (hERG) potassium channel (Q12809 whole entry, looked up): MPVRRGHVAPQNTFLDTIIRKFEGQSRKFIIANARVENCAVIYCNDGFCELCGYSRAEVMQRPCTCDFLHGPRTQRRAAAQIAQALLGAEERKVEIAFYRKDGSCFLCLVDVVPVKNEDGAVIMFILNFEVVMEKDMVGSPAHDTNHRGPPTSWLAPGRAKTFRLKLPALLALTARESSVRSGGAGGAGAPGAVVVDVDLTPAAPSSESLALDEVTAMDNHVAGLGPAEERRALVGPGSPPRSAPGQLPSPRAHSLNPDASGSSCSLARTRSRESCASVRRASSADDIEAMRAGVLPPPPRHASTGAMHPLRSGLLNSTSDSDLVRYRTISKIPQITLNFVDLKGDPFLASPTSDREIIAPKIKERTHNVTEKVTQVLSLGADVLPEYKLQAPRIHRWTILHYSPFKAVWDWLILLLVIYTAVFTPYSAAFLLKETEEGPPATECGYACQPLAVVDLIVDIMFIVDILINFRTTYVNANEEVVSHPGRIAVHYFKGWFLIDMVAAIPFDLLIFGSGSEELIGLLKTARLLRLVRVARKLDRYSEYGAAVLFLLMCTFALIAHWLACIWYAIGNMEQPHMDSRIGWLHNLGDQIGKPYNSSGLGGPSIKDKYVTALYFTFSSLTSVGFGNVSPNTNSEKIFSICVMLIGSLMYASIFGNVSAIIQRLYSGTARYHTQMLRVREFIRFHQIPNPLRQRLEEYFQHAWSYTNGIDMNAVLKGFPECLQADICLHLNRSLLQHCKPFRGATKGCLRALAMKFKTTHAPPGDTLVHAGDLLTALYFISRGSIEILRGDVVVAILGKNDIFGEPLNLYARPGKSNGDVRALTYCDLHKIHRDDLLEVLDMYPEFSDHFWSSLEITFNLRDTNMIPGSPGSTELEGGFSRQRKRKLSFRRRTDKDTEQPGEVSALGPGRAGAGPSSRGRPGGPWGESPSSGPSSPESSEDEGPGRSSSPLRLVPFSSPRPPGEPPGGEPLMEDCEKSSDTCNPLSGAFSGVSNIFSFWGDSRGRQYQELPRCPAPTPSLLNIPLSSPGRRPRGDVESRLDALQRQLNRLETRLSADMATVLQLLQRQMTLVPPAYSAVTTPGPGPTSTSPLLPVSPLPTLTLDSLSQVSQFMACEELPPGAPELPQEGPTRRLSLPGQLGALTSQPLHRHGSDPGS
Turning to `O=C(Nc1ccccc1)OCc1ccccn1`, the “hERG current change (%, negative = inhibition) at 10uM” value is 10.8%.
For the compound `O=C(CSc1ncn[nH]1)Nc1cccc(S(=O)(=O)N2CCCCCC2)c1`, the “hERG current change (%, negative = inhibition) at 10uM” value is listed as -77.1%.
For the compound `CCOC(=O)C1(Cc2ccc(Cl)cc2)CCN(C2CCC2)CC1`, the “hERG current change (%, negative = inhibition) at 10uM” value came to -44.9%.
To `CC(C)(C)NC(=O)CCCSc1nc2ccccc2s1` belongs -24.4%; to `Cc1ccccc1NC(=S)NC(NC(=O)CF)C(Cl)(Cl)Cl` (centres unmarked), 2.77%; to `O=C(COC(=O)c1cc(=O)c2ccccc2o1)Nc1ccc2ccccc2c1`, 17.6%.
Regarding `Cc1ccc(S(=O)(=O)NC(=O)COc2ccccc2C)c(C)c1`, the “hERG current change (%, negative = inhibition) at 10uM” value came out at -21.9%.
Regarding `COC(=O)C1=C(C(=O)OC)SC2(S1)C(C(=O)OC)=C(C(=O)OC)SC1=C2c2cc(C)cc(C)c2NC1(C)C`, the “hERG current change (%, negative = inhibition) at 10uM” value is 26.1%.
As for `O=C(Nc1ccc(OC(F)F)cc1)c1cc(S(=O)(=O)N2CCOCC2)ccc1F`, the “hERG current change (%, negative = inhibition) at 10uM” value is given as -31.3%.
As for `O=c1[nH]c(=S)c2ncn(-c3ccccc3)c2[nH]1`, the “hERG current change (%, negative = inhibition) at 10uM” value is on record as 11.7%.
The value for `O=[N+]([O-])c1ccc(N2CCCCCC2)c2ncccc12` was 5.54%; that for `Cl.NCCSC1CC(=O)N(Cc2ccc(F)cc2)C1=O` (centres unmarked) was -20.4%.
Turning to `CCc1nn(CCCN2CCN(c3cccc(Cl)c3)CC2)c(=O)n1CCOc1ccccc1.Cl`, the “hERG current change (%, negative = inhibition) at 10uM” value is recorded as -65%.
With `O=C(CSc1ccccc1)NCCSCc1ccccc1`, the “hERG current change (%, negative = inhibition) at 10uM” value stood at -3.89%.
On to `O=C(OCC(=O)N1CCCc2ccccc21)c1ccccc1NCCO`, for which the “hERG current change (%, negative = inhibition) at 10uM” value is reported as -15.9%.
Regarding `CCN(/C=N/c1sc2c(c1C#N)CCCCC2)CC`, the “hERG current change (%, negative = inhibition) at 10uM” value is recorded as 5.56%.
As for `O=C(NCCSCc1ccc(Cl)cc1)c1cccs1`, the “hERG current change (%, negative = inhibition) at 10uM” value is -63.7%.
Regarding `Fc1ccc(N2CCN(Cc3nnc(-c4ccccc4)o3)CC2)cc1`, the “hERG current change (%, negative = inhibition) at 10uM” value is -11.9%.
For the compound `CCOC(=O)C1CCN(S(=O)(=O)c2cccc(-c3cn4cccnc4n3)c2)CC1`, the “hERG current change (%, negative = inhibition) at 10uM” value is recorded as -24.7%.
To `COc1ccc(CNC(=O)C[C@H]2C(=O)N(c3ccccc3)C[C@@H]2Cc2ccccc2)cc1` belongs -49.4%.
Take `COc1ccc(CNC(=O)c2cc(=O)c3cc(C)c(C)cc3o2)cc1`: the “hERG current change (%, negative = inhibition) at 10uM” value is 19.3%.
The value for `O=C(Nc1ccc(N2CCOCC2)c2nonc12)C1CCCC1` was 3.34%; that for `COc1cc(CNCc2ccccn2)ccc1OCc1cccc(Cl)c1.Cl` was -54%.
As for `CC(C)(C)c1cnnn1-c1ccc(NC(=O)c2ccc3c(c2)OCO3)cc1`, the “hERG current change (%, negative = inhibition) at 10uM” value is listed as -17.4%.
`N#Cc1nc(COc2ccccc2)oc1N1CCN(Cc2ccccc2)CC1`: the “hERG current change (%, negative = inhibition) at 10uM” value amounted to -21.9%.
For the compound `COc1ccc(OC)c(C2N(c3cc(C)on3)C(=O)C3CCCN32)c1` (centres unmarked), the “hERG current change (%, negative = inhibition) at 10uM” value is given as 10.8%.
For `CCOc1ccc(/C=N/NC(=O)c2ccccc2O)cc1CN1CC2CC(C1)c1cccc(=O)n1C2` (centres unmarked), the “hERG current change (%, negative = inhibition) at 10uM” value amounted to -16.7%.
Regarding `Cc1cc(C(C)(C)C)ccc1OCCOCCN1CCCC1`, the “hERG current change (%, negative = inhibition) at 10uM” value was -44.5%.
`O=C(Nc1ccc(N2CCOCC2)cc1)c1ccc(-c2ccccc2[N+](=O)[O-])o1`: the “hERG current change (%, negative = inhibition) at 10uM” value was determined as 15.9%.
For `COc1ccc(N2CCN(S(=O)(=O)CCNC(=O)c3ccco3)CC2)cc1`, the “hERG current change (%, negative = inhibition) at 10uM” value was -9.43%.
With `O=C(NC(=S)Nc1ccc2[nH]c(=O)[nH]c2c1)c1ccccc1[N+](=O)[O-]`, the “hERG current change (%, negative = inhibition) at 10uM” value was -8.83%.
The value for `CC(C)CNS(=O)(=O)c1cc(C(=O)OCC(=O)N(C)C2CCS(=O)(=O)C2)c(Cl)cc1Cl` (centres unmarked) was -13%; that for `Cc1ccc(C(C)C)c(OCCN(C)C)c1.O=C(O)C(=O)O` was -5.47%.
Regarding `CC1(C)Cc2cccc(OCC(=O)N3CCN(c4cccc(Cl)c4)CC3)c2O1`, the “hERG current change (%, negative = inhibition) at 10uM” value worked out at -4.1%.
Take `CCOc1ccccc1N(CC(=O)NC1CCCCC1)C(=O)CCC(=O)Nc1cc(C)ccn1`: the “hERG current change (%, negative = inhibition) at 10uM” value is on record as 3.35%.
To `C=CCn1c(SCC(=O)NNC(=S)Nc2ccccc2)nnc1-c1ccccc1` belongs 15.9%; to `O=C(/C=C/c1ccc2ccccc2n1)N1CCN(S(=O)(=O)c2ccc(F)cc2)CC1`, -52.4%; to `CCC(CC)C(=O)Nc1ccc(-c2cn3cccnc3n2)cc1`, 4.74%.
As for `Cc1cc(=O)oc2c(C)c(OCC(=O)Nc3cccnc3)ccc12`, the “hERG current change (%, negative = inhibition) at 10uM” value is -25.3%.
As to `O=C(O)CC1S/C(=N\N=C/c2ccccc2O)N(c2ccc(O)cc2)C1=O` (centres unmarked), the “hERG current change (%, negative = inhibition) at 10uM” value is on record as 9.18%.
The value for `CC(C)C(NC(=O)c1ccccc1)C(=O)N1CCN(C/C=C/c2ccccc2)CC1` (centres unmarked) was -41.2%; that for `O=C(O)COn1c(-c2ccccc2)nc2ccc([N+](=O)[O-])cc21` was 11.3%; that for `O=C(O)c1ccc(N(c2ccccc2)c2ccccc2)cc1` was 2.69%.
Take `Cc1cccc(N2CCN(C(=O)c3ccc(Cl)c(S(=O)(=O)NCc4ccco4)c3)CC2)c1C`: the “hERG current change (%, negative = inhibition) at 10uM” value stood at 4.75%.
With `CCCC(=O)N1CCN(c2nnc(-c3ccc(C)cc3)c3ccccc23)CC1`, the “hERG current change (%, negative = inhibition) at 10uM” value is recorded as -81.1%.
Regarding `COC(=O)CNc1cc(S(=O)(=O)N2CCCCC2)ccc1Oc1cccc(C)c1`, the “hERG current change (%, negative = inhibition) at 10uM” value is recorded as -30.7%.
The value for `COc1ccc(Cc2noc(CN(C)CCc3ccccc3)n2)cc1OC` was 7.3%.
As for `Cc1ccc(C)c(S(=O)(=O)N2CCN(C(=O)CCNS(=O)(=O)c3ccccc3)CC2)c1`, the “hERG current change (%, negative = inhibition) at 10uM” value was -33.6%.
`CCOC(=O)CC(=O)CSc1nc2nc(C)cc(C)n2n1`: the “hERG current change (%, negative = inhibition) at 10uM” value turned out to be 8.34%.
As to `Cl.Fc1ccc(COc2cccc(CNCc3ccncc3)c2)cc1`, the “hERG current change (%, negative = inhibition) at 10uM” value is listed as -40.6%.
On to `O=C(CCc1nnc2ccc(NCc3ccco3)nn12)N1CCN(c2ccccc2F)CC1`, for which the “hERG current change (%, negative = inhibition) at 10uM” value is reported as -20.5%.
On to `Cc1cc(NC(=O)C(=O)NCCN2CCN(S(C)(=O)=O)CC2)ccc1Br`, for which the “hERG current change (%, negative = inhibition) at 10uM” value turned out to be -21.3%.
In the case of `CC(C)N(CCn1c(SCC(=O)N2CC(=O)Nc3ccccc32)nc2ccccc2c1=O)C(C)C`, the “hERG current change (%, negative = inhibition) at 10uM” value is -76.6%.
To `Cc1ccccc1C(=O)OC1CCN(C)CC1.Cl` belongs 6.06%; to `Cc1cc(C)nc(N/N=C/c2c(CO)cnc(C)c2O)n1`, -10.7%; to `COc1cccc(CNC(=O)CCNC(=O)N2CCn3c2nc2ccccc23)c1`, -3.38%.
Regarding `Cc1cc(C)cc(-n2ncc3c2CCCC3NC(=O)c2cc(C)[nH]n2)c1` (centres unmarked), the “hERG current change (%, negative = inhibition) at 10uM” value is -67.5%.
As to `CCOC(=O)C1CCN(S(=O)(=O)Cc2ccccc2)CC1`, the “hERG current change (%, negative = inhibition) at 10uM” value worked out at -8.61%.
`CCOC(=O)C1(Cc2ccccc2)CCCN(C(=O)C=C(C)C)C1` (centres unmarked): the “hERG current change (%, negative = inhibition) at 10uM” value was determined as 13.2%.
In the case of `COc1ccc(CNC(=O)CCCn2nc(C)n3c(cc4sccc43)c2=O)cc1`, the “hERG current change (%, negative = inhibition) at 10uM” value worked out at -1.61%.
The value for `O=C(CSCc1ccc([N+](=O)[O-])cc1)NCCSCc1ccccc1` was -70.1%.
With `COc1cccc(CN2CCC(n3nccc3NC(=O)CCCc3ccccc3)CC2)c1O`, the “hERG current change (%, negative = inhibition) at 10uM” value is recorded as -75.9%.
Turning to `Brc1ccccc1OCCCN1CCCC1.O=C(O)C(=O)O`, the “hERG current change (%, negative = inhibition) at 10uM” value is listed as -12.4%.
Consider `Cc1ccc(NC(=O)NCc2ccccn2)cc1`, for which the “hERG current change (%, negative = inhibition) at 10uM” value is reported as 37.7%.
The value for `Cc1cccc(C(=O)Nc2ccccc2SCC2CSc3nc4ccccc4c(=O)n32)c1` (centres unmarked) was -80.4%; that for `COc1cc(CNCc2ccccn2)ccc1OCc1ccc(Cl)cc1.Cl` was -56.8%.
With `O=C(N/N=C/c1ccc[nH]1)c1cc(-c2cccs2)nc2ccccc12`, the “hERG current change (%, negative = inhibition) at 10uM” value was determined as 0.659%.
Take `FC(F)(F)c1ccccc1CNCc1ccncc1`: the “hERG current change (%, negative = inhibition) at 10uM” value is given as 4.43%.
With `O=S(=O)(c1ccc(Br)cc1Cl)N1CC[NH+](CCO)CC1.[Cl-]`, the “hERG current change (%, negative = inhibition) at 10uM” value is reported as 3.35%.
Turning to `O=C(NCc1nnc(SC/C=C/c2ccccc2)o1)c1ccco1`, the “hERG current change (%, negative = inhibition) at 10uM” value is given as -5.97%.
On to `OCCC1CN(Cc2ccc3c(c2)CCO3)CCN1Cc1ccc(F)cc1` (centres unmarked), for which the “hERG current change (%, negative = inhibition) at 10uM” value was -72.9%.
Take `CCOC(=O)N1CCN(C(=O)c2ccc(SC)cc2OC)CC1`: the “hERG current change (%, negative = inhibition) at 10uM” value is -2.46%.
Turning to `CCOn1c(=O)c(-c2ccccc2)[n+]([O-])c2ccccc21`, the “hERG current change (%, negative = inhibition) at 10uM” value stood at 1.67%.
Regarding `CCOc1ccc(Br)cc1S(=O)(=O)Nc1cccc(S(=O)(=O)N(CC)CC)c1`, the “hERG current change (%, negative = inhibition) at 10uM” value is on record as -4.53%.
On to `CCN(CC)CC(O)COC(c1ccccc1)c1ccccc1` (centres unmarked), for which the “hERG current change (%, negative = inhibition) at 10uM” value was -57.8%.
As to `COc1cccc(CN2CCN(c3cccc(C(F)(F)F)c3)CC2)c1OC`, the “hERG current change (%, negative = inhibition) at 10uM” value is on record as -23.9%.
To `CCOc1ccc(-c2nnc3ccc(SCC(=O)N4CCCCC4)nn23)cc1` belongs -5.88%.
With `COc1ccc(NC(=S)N2CCN(Cc3ccccc3)CC2)c(OC)c1`, the “hERG current change (%, negative = inhibition) at 10uM” value is given as -5.79%.
To `COc1ccc(-c2cc(=Nc3ccc(C(=O)O)cc3)c3cc(C)ccc3o2)cc1` belongs 12.7%; to `O=C(NC(=S)N1CCCC1)c1cccc([N+](=O)[O-])c1`, 19.9%; to `CC1CCN(CCc2nc3cc(NC(=O)COc4ccc(Cl)cc4)ccc3n2C)CC1`, -74.7%.
As for `C[Se]C[C@@H](N)C(=O)O.Cl`, the “hERG current change (%, negative = inhibition) at 10uM” value is reported as 12.3%.
Consider `OCC1CCCN(C2CCN(Cc3nc(Cc4cccc(C(F)(F)F)c4)no3)CC2)C1` (centres unmarked), for which the “hERG current change (%, negative = inhibition) at 10uM” value is -74.1%.
Turning to `COc1ccc(C(=O)NCC(=O)OCC(=O)NCCC2=CCCCC2)cc1`, the “hERG current change (%, negative = inhibition) at 10uM” value is listed as -12.7%.
Take `COC(=O)c1c(SCc2ccc(C#N)cc2)nc(=O)[nH]c1C`: the “hERG current change (%, negative = inhibition) at 10uM” value is listed as -76.9%.
In the case of `COc1ccc(C(=O)N2CCN(C3CCC(c4ccccc4)CC3)CC2)cc1OC` (centres unmarked), the “hERG current change (%, negative = inhibition) at 10uM” value is recorded as -69.9%.
As for `COc1c([N+](=O)[O-])c(=O)oc2ccccc12`, the “hERG current change (%, negative = inhibition) at 10uM” value is on record as 15.4%.
The value for `Cc1ccc(NC(=O)C2CCN(S(=O)(=O)c3ccc4c(c3)CCCC(=O)N4)CC2)c(Br)c1` was -5.9%; that for `Cc1cc(C)n(CC(=O)N2CCCC(N3CCN(c4ccccc4C)CC3)C2)n1` (centres unmarked) was -14%.

For the origin of these results see PMC4336329 (PLoS ONE, 2015).
